Shown are actives, neighbours in structure and some others; about 7.1% of the full set was active somewhere.
Lassa entry: blocks Lassa virus binding or cell entry; Potency, µM (series often up to 49.2 µM), for the others: at the highest dose activity change, negative = inhibition, most hits filed as inhibitors; AID 720533; actives 4.1% (n = 18,000); Lassa virus pseudotyped entry inhibition, cell-based qHTS
Marburg entry: Marburg virus entry inhibition; Potency, µM (doses to about 49.2 µM), without a hit: at the highest dose activity change, negative = inhibition, hits mostly inhibitors; actives 6.5% (n = 18,000); AID 720532; Marburg virus pseudotype entry/binding inhibition, cell-based
Starred values were filed as active, the others as inactive; ? = inconclusive; · = no result given; ! = not active in a repeat; [ ] = remark or other dose. Calls follow the shape of the full dose curve; tested in HEK293 cells. % is scaled to controls: 0 for no effect and ±100 for the full control effect; potency is read from the fitted curve at half-maximal effect.

SMILES	Lassa entry	Marburg entry
CC(=O)[C@]1(O)Cc2c(O)c3c(c(O)c2[C@@H](O[C@H]2C[C@H](N)[C@H](O)[C@H](C)O2)C1)C(=O)c1c(O)cccc1C3=O	·	0.056µM*
COP(=O)(OC)[C@@H](O)C(Cl)(Cl)Cl	4µM*	10%[17.8 µM]
Cc1cc(C)c2c(CN(C)Cc3ccccc3)cc(=O)oc2c1	?	2.2µM*
CCc1cc(OC)c(C[C@H](C)N)cc1OC	-13%[107 µM]	?
CCC(=O)O[C@]1(c2ccccc2)CCN(C)C[C@H]1C	-4%	7%
CCN1C(=NCCCOC(C)C)N[C@@H](CCc2ccccc2)[C@H](C(=O)OC)[C@H]1C	20%[8.59 µM]	3%[8.59 µM]
CO[C@@H]1c2cc(F)ccc2C(=CCCOC(=O)CC=Cc2ccccc2)[C@H]1C	-5%[8.59 µM]	-24%[8.59 µM]
CC(C)(C)c1cc(C=C(C#N)C#N)cc(C(C)(C)C)c1O	25µM*	2.8µM*
CC(=O)Nc1ccc(OCCOCCOc2ccc(NC(C)=O)cc2)cc1	?	4%
CC(C)CON=C1C[C@@H](O)[C@@H](O)[C@@H]2[C@H]3C(=O)N(Cc4ccc5c(c4)OCO5)C(=O)[C@@H]3CC[C@@H]12	8%[8.59 µM]	-30%[8.59 µM]
C[C@@]1(C(=O)O)NCCc2cc(O)c(O)cc21	-17%	8.9µM*
O[C@@H]1CN(Cc2cccs2)[C@@H](c2ccccc2)C[C@@H]1n1cc(-c2ccc(F)cc2)nn1	-23%	?
C[C@H](ON=C1[C@H]2CCn3c(=O)n(-c4ccccc4)c(=O)n3[C@@H]2[C@H](O)[C@@H]2O[C@H]12)c1cn([C@H](CO)Cc2ccccc2)nn1	21%[8.59 µM]	7%[8.59 µM]
CC(CCC(=O)OC[C@H]1O[C@H](C#Cc2ccccc2)C=C[C@H]1Oc1ccc(C)cc1)=NO[C@@H](C)c1cn([C@H](CO)Cc2ccccc2)nn1	·	9%[8.59 µM]
O=S1(=O)c2cccc(Cl)c2OC[C@H](c2ccccc2)N1Cc1ccc(F)cc1	-15%	?
CCCC[C@@H](C=O)NC(=O)[C@H](CC(C)C)NC(=O)OCc1ccccc1	20µM*	?
O=C(C=NO)NCCCCNC(=O)C=NO	13%[8.59 µM]	-3%[8.59 µM]
CC(=O)OC[C@H]1O[C@@H](ON=C(C)CCC(=O)OC[C@H]2O[C@H](C#Cc3ccccc3)C=C[C@H]2Oc2ccc(C)cc2)[C@H](OC(C)=O)[C@@H](OC(C)=O)[C@H]1OC(C)=O	-1%[8.59 µM]	9%[8.59 µM]
CC1=CC[C@@H](C)O[C@@]2(C1)C(=O)N(Cc1ccc(F)cc1)c1ccccc12	-9%[8.59 µM]	41%[8.59 µM]
CC1(C)C(O)CC(O)[C@]2(C)C1CC(O)[C@]1(C)C2CC[C@@]2(C)C(c3ccoc3)OC(=O)C3O[C@]312 (stereo not given in full)	2%	?
C#CCNC(=O)[C@H]1C=C(OC)C(=O)C[C@H](c2ccccc2)[C@H]1C	-18%[8.59 µM]	8%[8.59 µM]
Cc1ccc2c(-c3ccnc(Nc4ccc5c(c4)OCCO5)n3)c(-c3ccc(C(F)(F)F)cc3)nn2n1	·	16µM*
O=C(Nc1ccc(O)c2c(=O)cc(-c3ccccc3Cl)oc12)c1ccc(Cl)cc1Cl	-8%	-7%
CC(C)N=C(N)/N=C(\N)Nc1ccc(Cl)cc1	0%[17.8 µM]	-4%[17.8 µM]
C[C@H]1CC[C@H]2C(=O)N[C@H](Cc3ccccc3)C(=O)N2[C@H]1c1ccccc1	9%[8.59 µM]	-17%[8.59 µM]
SMILES	Lassa entry	Marburg entry
COc1ccc2cc1Oc1ccc(cc1)C[C@H]1c3cc(c(OC)cc3CCN1C)Oc1c(OC)c(OC)cc3c1[C@H](C2)N(C)CC3	13µM*	3.5µM*
CC(C)Nc1oc(-c2ccccc2)nc1-c1ccc(C(F)(F)F)cc1	-11%[8.59 µM]	-8%[8.59 µM]
C[C@]12C[C@@](C)(C=C1C=Cc1ccc(F)cc1)C(=O)C[C@H]2c1ccc(F)cc1	·	5%[8.59 µM]
CCOC(=O)CN1C(=O)[C@]2(O[C@H](COc3ccccc3)CC3=C2CCC3)c2ccccc21	-15%[8.59 µM]	30%[8.59 µM]
C=C[C@]1(C)C[C@@H](OC(=O)CSCCN(CC)CC)[C@]2(C)[C@H](C)CC[C@]3(CCC(=O)[C@H]32)[C@@H](C)[C@@H]1O	-11%	?
O=C(NCCCN1CCCCCC1)[C@@H](c1ccccc1)C1CCCCC1	?	13µM*
COc1ccc2cc1Oc1ccc(cc1)C[C@H]1c3c(cc4c(c3Oc3cc5c(cc3OC)CCN(C)[C@@H]5C2)OCO4)CCN1C	?	1.8µM*
Nc1ncnc2c1ncn2C1OC(CO)C(O)C1O (stereo not given)	0%	5%
CCN(CC)CCO[C@H]1CC[C@@]2(C)C(=CC[C@@H]3[C@@H]2CC[C@]2(C)C(=O)CC[C@@H]32)C1	9%	-7%
C=C1C(=O)OC2C=C(C)CCC=C(C)CCC12 (stereo not given)	-15%	-19%
Cc1cc(I)ccc1Nc1c(C(=O)NOCC2CC2)cc(F)c(F)c1F	?	11µM*
COC(=O)CC=C[C@@H](C)[C@@H](Cc1ccccc1Br)OC	·	-4%[8.59 µM]
CC(C)NC[C@@H](O)COc1ccc(CC(N)=O)cc1	1%	-24%
COC(=O)C1=C[C@@]2(c3ccc(F)cc3[C@@H](OC)[C@@H]2C)[C@@H]2C=C[C@H]1C2	-12%[8.59 µM]	2%[8.59 µM]
COc1cc(/C=C/C(=O)CC(=O)/C=C/c2ccc(O)c(OC)c2)ccc1O	32µM*!	?
COc1cc2c3cc1Oc1c(OC)c(OC)cc4c1[C@@H](Cc1ccc(OC(=O)c5ccc([N+](=O)[O-])cc5)c(c1)Oc1ccc(cc1)C[C@@H]3N(C)CC2)N(C)CC4	?	0.63µM*
CN1CC[C@@]2(c3cccc(O)c3)Cc3nc4ccccc4cc3C[C@H]2C1	-4%	18µM*
CC(C)N1CCN(c2ccc(C(=O)c3c(-c4ccc(O)cc4)sc4cc(O)ccc34)cc2)CC1	?	5µM*
O=c1oc2ccccc2c2c1[C@H]1O[C@](c3ccsc3)(Cc3c1ccc1ccccc31)O2	10%[8.59 µM]	5%[8.59 µM]
O=[S+]1([O-])C[C@@H](N2CC[C@@H](O)C2)[C@@H](COCc2ccccc2)N1	6%	23%
COCCN1C(=O)NC(CCc2ccccc2)C(C(=O)OC)=C1C (stereo not given)	6%[8.59 µM]	72%[8.59 µM]
N#Cc1ccc2c(c1)C[C@]1(c3ccsc3)OC3=C(C(=O)OC4(CCCCC4)C3)[C@H]2O1	-4%[8.59 µM]	?
C=CCOC(=O)C(C(C)=O)[C@@H](NC(=O)OC)c1ccc2ccccc2c1 (stereo not given in full)	27%[8.59 µM]	23%[8.59 µM]
COC(=O)C1C[C@@]23C(=NN=C(SC)C2N(C)c2ccc(OC)cc23)N1C(C)=O (stereo not given in full)	·	-33%[8.59 µM]
CCN(CC)CCNc1ccc(CO)c2sc3ccccc3c(=O)c12	3%[17.8 µM]	11µM*
SMILES	Lassa entry	Marburg entry
C[C@H]1CN(C2CCCCC2)C(=O)[C@H]1CC(=O)Nc1ccc(Br)cc1	·	9%
Cc1cc2c(c(=O)n1Cc1ccccc1)[C@H]1O[C@](c3ccsc3)(Cc3cc(C#N)ccc31)O2	-18%[8.59 µM]	1%[8.59 µM]
COc1cccc(CN2CCCC(c3nc(-c4ccncc4)ncc3-c3ccccc3)C2)c1O (stereo not given)	-30%	11µM*
O=C(O)c1ccccc1O	-6%	5%
COC1C[C@@H](O[C@@H]2C(C)C(=O)OC(C)C(C)[C@H](OC(C)=O)C(C)C(=O)[C@@]3(CO3)CC(C)C(OC3OC(C)CC(N(C)C)[C@H]3OC(C)=O)C2C)OC(C)[C@@H]1OC(C)=O (stereo not given in full)	4%	-1%
O=S1(=O)c2ccc(Br)cc2N2CCC[C@@H]2CN1Cc1ccc(Cl)cc1	1%	?
CC(C)(C)[Si](C)(C)OCCC[C@@H]1C[C@H]2C=CCOP(=O)(O1)O2	-2%	14%
CN(C)c1ccc(/C=C2\C(=O)Nc3ccccc32)cc1	14µM*	-25%
COC(=O)[C@@]1(C)CCC[C@@]2(C)c3ccc(O)c(C(C)C)c3CCC21 (stereo not given in full)	11µM*	13µM*

Assay outcomes: PubChem BioAssay, National Center for Advancing Translational Sciences (NCATS)
